# Measured values: PubChem BioAssay
# Records with an inconclusive call do not appear. The source made the active and inactive calls.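 Rule for the calls, unless noted: active = GFP response above 150% of the DMSO control; inconclusive = fewer than 70 events counted in any yeast strain; inactive = the rest.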
# Legend:
# [1] = yeast TOR pathway RPL19A-GFP modulators, primary screen, cell-based, S. cerevisiae, multiplex flow cytometry (AID 1862; in the data active = percent of DMSO control GFP below about 86%;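 note: lower values mimic rapamycin by blocking the RPL19A rise seen in DMSO cells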); settings: S. cerevisiae RPL19A-GFP strain, flow cytometry fluorescence, 3 h; at 10 µM; stronger effect = lower value
# [2] = modulators of MEP2-GFP levels in yeast, primary screen, S. cerevisiae, multiplex flow cytometry (AID 1867;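 active = GFP response, as percent of the DMSO control, above the screen-wide mean plus 3 SD, about 139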;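 note: median GFP channel fluorescence of barcode-gated MEP2-GFP cells measured by flow cytometry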); settings: S. cerevisiae MEP2-GFP strain, 3 h, at 10 µM, stronger effect = higher value, 100% means same as DMSO wells
# [3] = modulators of CIT2-GFP expression in yeast, primary screen, S. cerevisiae, GFP fusion, multiplex flow cytometry (AID 1870;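 active = percent response above a set limit, the screen-wide mean plus 3 SD, cut at about 130% in these data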;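 note: barcoded CIT2-GFP strain pooled with four other GFP strains with rapamycin as positive control; median GFP fluorescence per well over plate mean of DMSO wells so 100% = DMSO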); settings: 3 h, at 10 µM, stronger effect = higher value
# [4] = modulators of LAP4-GFP expression in yeast, primary screen, S. cerevisiae, multiplex flow cytometry (AID 1873;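 active = GFP signal, as percent of the solvent control, above the screen mean plus 3 SD, about 149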); settings: 3 h, at 10 µM, stronger effect = higher value
# [5] = modulators of AGP1-GFP expression in yeast TOR pathway, primary screen, cell-based, multiplex flow cytometry, S. cerevisiae (AID 1887;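 active = GFP signal above the screen-wide mean plus 3 SD, that is over about 124.5% of the solvent control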;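 note: AGP1-GFP fusion strain of S. cerevisiae within a five-strain barcoded multiplex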); settings: 3 h, at 10 µM, stronger effect = higher value
# [6] = RPL19A-GFP modulators, yeast TOR pathway, confirmation, cell-based, S. cerevisiae, flow cytometry, cherry picks, mother/daughter gates (AID 2270;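 active = GFP response below 50% of the DMSO control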); settings: S. cerevisiae RPL19A-GFP strain, 3 h, at 10 µM, stronger effect = lower value, 100 = same GFP as DMSO wells
# [7] = LAP4-GFP expression modulators in yeast, confirmation, cell-based, cherry picks, flow cytometry, mother/daughter gates (AID 2271);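 note: ratio of sample to DMSO plate mean so 100% equals DMSO level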; settings: S. cerevisiae LAP4-GFP strain, 3 h, at 10 µM, stronger effect = higher value, 100 means same as DMSO control
# [8] = modulators of MEP2-GFP levels in yeast, confirmation, S. cerevisiae, flow cytometry GFP, cherry picks (AID 2272;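 active = GFP response above 150% of the DMSO control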;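 note: ratio of well signal to plate DMSO mean so 100% equals DMSO level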); settings: S. cerevisiae MEP2-GFP strain, 3 h, at 10 µM, stronger effect = higher value
# [9] = modulators of CIT2-GFP expression in yeast, confirmation, S. cerevisiae, GFP fusion, cherry picks, mother/daughter gates (AID 2274;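 active = GFP response above 150% of the DMSO level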); settings: S. cerevisiae CIT2-GFP strain, flow cytometry, 3 h, at 10 µM, stronger effect = higher value
# [10] = inhibitors of CD8+ T cell-vesicle binding, pilot screen, LFA-1/ICAM-1 modulator project, MLPCN validation set, flow cytometry (AID 2523;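 active = response below a set limit, under 55% cells CD8-positive and vesicle-bound, and CD8 cells' 90th-percentile brightness under 279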;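 for vesicle binding response: mean PE anti-B7-1 fluorescence of CD8+ cells relative to row control; 100% = QL9-loaded vesicles with DMSO vehicle in the same plate row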); settings: 2C mouse CD8+ T cells, at 7 µM, stronger effect = lower value; double positive events: measured here: CD8+/vesicle+ event percentage
# [11] = molecular target: Integrin beta-1 (Homo sapiens) + Integrin alpha-4 (Homo sapiens) (UniProt P13612+P05556); assay: inhibition of HUTS-21 binding to VLA-4, pilot screen, VLA-4 allosteric modulator project, U937 cells, HUTS-21 mAb, flow cytometry, validation set (AID 2674;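 active = inhibition above 50%, about 3 SD of the validation set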;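 note: antibody binding induced by the VLA-4 ligand LDV present at three times its Kd; 0% = LDV ligand with antibody and no compound and 100% = antibody without LDV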); settings: HUTS-21 LIBS mAb binding, at 6.7 µM, stronger effect = higher value, binding induced by LDV ligand
# Integrin beta-1 (Homo sapiens) + Integrin alpha-4 (Homo sapiens), sequence (P05556 whole entry, looked up): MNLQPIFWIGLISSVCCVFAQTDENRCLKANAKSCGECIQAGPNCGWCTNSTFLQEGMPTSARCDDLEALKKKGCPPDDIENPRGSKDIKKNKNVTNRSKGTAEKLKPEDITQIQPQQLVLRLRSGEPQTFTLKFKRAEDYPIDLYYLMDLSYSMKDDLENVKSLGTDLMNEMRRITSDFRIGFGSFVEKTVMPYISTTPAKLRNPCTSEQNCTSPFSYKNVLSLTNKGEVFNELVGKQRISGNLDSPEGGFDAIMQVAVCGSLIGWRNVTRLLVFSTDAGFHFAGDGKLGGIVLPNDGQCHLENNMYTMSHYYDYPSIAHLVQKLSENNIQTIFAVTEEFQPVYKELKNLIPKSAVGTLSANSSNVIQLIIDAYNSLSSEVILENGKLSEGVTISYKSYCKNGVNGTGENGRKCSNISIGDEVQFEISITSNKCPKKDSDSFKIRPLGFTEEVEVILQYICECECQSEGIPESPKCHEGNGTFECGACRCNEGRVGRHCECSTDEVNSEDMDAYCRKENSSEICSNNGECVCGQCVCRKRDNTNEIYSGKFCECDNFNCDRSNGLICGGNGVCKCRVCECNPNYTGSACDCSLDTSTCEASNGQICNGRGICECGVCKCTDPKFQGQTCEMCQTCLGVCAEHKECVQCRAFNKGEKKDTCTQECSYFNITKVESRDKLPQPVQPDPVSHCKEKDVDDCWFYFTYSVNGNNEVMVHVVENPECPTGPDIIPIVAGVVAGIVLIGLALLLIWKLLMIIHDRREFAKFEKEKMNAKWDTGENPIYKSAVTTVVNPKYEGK
# Integrin beta-1 (Homo sapiens) + Integrin alpha-4 (Homo sapiens), sequence (P13612 whole entry, looked up): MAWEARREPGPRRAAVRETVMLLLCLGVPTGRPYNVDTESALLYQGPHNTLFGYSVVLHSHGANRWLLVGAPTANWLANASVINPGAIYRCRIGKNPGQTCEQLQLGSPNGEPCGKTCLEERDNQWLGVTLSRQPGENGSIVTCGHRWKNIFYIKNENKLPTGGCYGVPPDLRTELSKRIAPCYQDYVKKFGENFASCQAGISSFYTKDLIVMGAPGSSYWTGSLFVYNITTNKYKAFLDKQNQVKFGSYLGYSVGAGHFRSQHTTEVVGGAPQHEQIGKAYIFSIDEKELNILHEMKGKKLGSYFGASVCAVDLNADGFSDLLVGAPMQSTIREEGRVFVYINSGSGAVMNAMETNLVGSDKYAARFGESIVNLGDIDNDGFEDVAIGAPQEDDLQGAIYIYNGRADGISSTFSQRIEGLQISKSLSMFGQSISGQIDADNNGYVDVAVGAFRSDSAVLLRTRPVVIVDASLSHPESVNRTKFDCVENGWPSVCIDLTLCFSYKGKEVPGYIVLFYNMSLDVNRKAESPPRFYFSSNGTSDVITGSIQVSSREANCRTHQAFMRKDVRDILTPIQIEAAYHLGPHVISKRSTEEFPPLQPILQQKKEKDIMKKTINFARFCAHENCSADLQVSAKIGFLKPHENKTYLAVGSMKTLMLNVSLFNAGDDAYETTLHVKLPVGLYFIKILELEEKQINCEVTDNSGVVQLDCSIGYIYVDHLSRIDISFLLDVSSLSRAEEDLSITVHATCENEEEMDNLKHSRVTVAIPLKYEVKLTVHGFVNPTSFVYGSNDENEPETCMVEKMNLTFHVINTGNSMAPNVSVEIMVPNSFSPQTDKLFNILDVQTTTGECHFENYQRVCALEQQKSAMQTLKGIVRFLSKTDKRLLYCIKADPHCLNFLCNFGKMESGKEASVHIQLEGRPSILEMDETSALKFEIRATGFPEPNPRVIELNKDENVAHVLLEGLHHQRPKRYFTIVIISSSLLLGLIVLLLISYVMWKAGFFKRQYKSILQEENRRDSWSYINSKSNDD
# [12] = superoxide lowering in aged yeast cells, pilot screen, validation compound set (AID 2706;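 active = superoxide response below 65% of plate, a cut near 3 SD across the whole screen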;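 note: yeast exposed to compound for one week at 30 degrees C before staining; 100% = mean of all compound wells on the same plate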); settings: S. cerevisiae aging, superoxide DHE fluorescence; at 10 µM; stronger effect = lower value
# [13] = molecular target: Beta-adrenergic receptor kinase 1 (Homo sapiens) (UniProt P25098); assay: GRK2 binders displacing RNA aptamer, biochemical, validation, human GRK2, bead flow cytometry (AID 488806;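 active = aptamer binding inhibition above 30%, about 3 SD of noise from non-fluorescent compounds; inactive = inhibition at or below 30%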); settings: bead-bound GRK2, FAM-aptamer displacement, at 10 µM, stronger effect = higher value
# Beta-adrenergic receptor kinase 1 (Homo sapiens), sequence (P25098 whole entry, looked up): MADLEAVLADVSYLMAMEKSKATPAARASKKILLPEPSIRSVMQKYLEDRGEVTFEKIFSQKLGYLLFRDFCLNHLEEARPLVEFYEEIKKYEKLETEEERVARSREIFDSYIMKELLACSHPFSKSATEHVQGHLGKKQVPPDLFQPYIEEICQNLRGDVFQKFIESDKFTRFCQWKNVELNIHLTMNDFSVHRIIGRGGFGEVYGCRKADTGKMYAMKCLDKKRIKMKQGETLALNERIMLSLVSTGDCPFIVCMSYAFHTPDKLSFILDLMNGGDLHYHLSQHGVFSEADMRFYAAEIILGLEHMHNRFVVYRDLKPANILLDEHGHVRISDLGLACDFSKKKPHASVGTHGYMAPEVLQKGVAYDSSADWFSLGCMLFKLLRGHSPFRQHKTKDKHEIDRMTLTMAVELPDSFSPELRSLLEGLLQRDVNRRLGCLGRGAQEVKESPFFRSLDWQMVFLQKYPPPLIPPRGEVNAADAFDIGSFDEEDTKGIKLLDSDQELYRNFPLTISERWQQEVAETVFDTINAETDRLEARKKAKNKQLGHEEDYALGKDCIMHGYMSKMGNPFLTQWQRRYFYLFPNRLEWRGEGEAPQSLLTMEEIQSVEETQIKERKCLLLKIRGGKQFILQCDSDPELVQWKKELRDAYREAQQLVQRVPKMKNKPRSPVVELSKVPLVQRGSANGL
# [14] = molecular target: Beta-2 adrenergic receptor (Homo sapiens) (UniProt P07550); assay: beta2AR agonists driving receptor internalization, pilot screen, cell-based, FAP fluorogen, flow cytometry, validation set (AID 504459;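 active = percent response above 42, roughly 3 SD of non-fluorescent test compounds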;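 note: agonist-driven loss of surface beta2AR via internalization measured by FAP dye flow cytometry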); settings: Am2.2-beta2AR cells, FAP surface receptor flow cytometry; at 10 µM; stronger effect = higher value
# Beta-2 adrenergic receptor (Homo sapiens), sequence (P07550 whole entry, looked up): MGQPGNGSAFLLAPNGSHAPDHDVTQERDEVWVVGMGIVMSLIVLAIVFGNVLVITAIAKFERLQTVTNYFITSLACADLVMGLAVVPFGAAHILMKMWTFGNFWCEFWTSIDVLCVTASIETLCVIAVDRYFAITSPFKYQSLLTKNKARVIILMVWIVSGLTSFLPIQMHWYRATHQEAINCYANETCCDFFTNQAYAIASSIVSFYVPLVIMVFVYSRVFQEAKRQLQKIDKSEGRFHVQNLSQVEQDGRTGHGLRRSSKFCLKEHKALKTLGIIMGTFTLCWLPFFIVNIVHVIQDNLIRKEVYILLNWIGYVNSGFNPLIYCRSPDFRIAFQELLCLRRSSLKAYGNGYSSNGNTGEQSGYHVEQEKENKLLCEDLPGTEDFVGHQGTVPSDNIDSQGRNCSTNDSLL
# [15] = molecular target: AP-2 complex subunit beta (Homo sapiens) (UniProt P63010); assay: inhibitors of arrestin peptide binding to AP2, pilot screen, biochemical, validation set, GST-AP2 beads, flow cytometry (AID 504541;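 active = inhibition above 54%, about 3 SD of non-fluorescent compounds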;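 note: AP2 carries R879A mutation and is captured from E. coli lysate; bead-bound FITC arrestin peptide fluorescence measuring arrestin peptide binding to AP2; 0% = DMSO wells and 100% = excess unlabeled arrestin peptide control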); settings: FITC arrestin peptide, at 10 µM, stronger effect = higher value, AP2 beta2 appendage fragment, R879A mutant
# AP-2 complex subunit beta (Homo sapiens), sequence (P63010 whole entry, looked up, the tested form may be a part, one chain of several): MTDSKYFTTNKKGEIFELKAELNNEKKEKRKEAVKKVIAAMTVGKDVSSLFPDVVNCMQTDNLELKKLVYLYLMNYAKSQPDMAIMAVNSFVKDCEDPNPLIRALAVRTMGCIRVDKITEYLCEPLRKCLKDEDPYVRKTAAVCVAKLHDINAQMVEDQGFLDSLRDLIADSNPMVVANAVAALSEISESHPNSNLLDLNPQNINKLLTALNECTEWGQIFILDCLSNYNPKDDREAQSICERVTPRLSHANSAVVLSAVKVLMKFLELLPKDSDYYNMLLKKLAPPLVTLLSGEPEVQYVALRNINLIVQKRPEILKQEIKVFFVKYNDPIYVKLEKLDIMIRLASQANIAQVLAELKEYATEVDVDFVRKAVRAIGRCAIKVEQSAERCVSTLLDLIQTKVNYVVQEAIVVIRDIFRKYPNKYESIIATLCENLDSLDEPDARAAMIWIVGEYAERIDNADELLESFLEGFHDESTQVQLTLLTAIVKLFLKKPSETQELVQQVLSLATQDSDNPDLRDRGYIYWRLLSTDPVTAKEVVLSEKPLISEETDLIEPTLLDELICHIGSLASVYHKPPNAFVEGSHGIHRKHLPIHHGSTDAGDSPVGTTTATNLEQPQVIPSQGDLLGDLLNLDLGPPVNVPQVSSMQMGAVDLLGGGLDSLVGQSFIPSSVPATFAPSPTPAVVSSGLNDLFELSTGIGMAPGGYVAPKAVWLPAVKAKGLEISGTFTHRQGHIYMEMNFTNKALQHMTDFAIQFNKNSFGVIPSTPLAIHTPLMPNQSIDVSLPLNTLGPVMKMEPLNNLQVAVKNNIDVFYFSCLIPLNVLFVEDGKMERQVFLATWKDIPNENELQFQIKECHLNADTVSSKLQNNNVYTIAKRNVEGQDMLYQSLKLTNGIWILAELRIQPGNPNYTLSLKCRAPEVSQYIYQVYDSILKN
# [16] = yeast V-ATPase proton transport modulators, S. cerevisiae, pHLuorin, HTS validation (AID 504600; in the data active = response above about 15%;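 note: plate controls were DMSO for no effect and reference compound for full effect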); settings: S. cerevisiae pHLuorin cytosolic pH, at 10 µM, stronger effect = higher value
# [17] = tested on: anti-desmoglein-3 scFv antibody binding to human DSG3; assay: inhibitors of anti-DSG3 scFv binding to DSG3, pilot screen, biochemical, validation compound set, bead-based, flow cytometry (AID 588368;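 active = binding below the plate cutoff, the plate median minus 3 SD, with a reading above zero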;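 note: signal is the median channel fluorescence of bead-bound GFP antibody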); settings: Protein G beads, DSG3-Fc, scFv-GFP binding, at 10 µM, stronger effect = lower value
# [18] = inhibitors of fungal efflux pumps CDR1, CDR2, MDR1, pilot screen, validation compound set, multiplex, phenotypic (AID 588506;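 active = efflux inhibition above 0.42, the validation set average plus 4 SD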;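 note: Nile Red retained in cells so higher fluorescence means more efflux inhibition; 0 = negative control wells and 1 = enniatin B 25 µM full block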); settings: S. cerevisiae pump-expressing triplex, Nile Red efflux flow cytometry; at 10 µM; stronger effect = higher value; the pumps come from Candida albicans
# [19] = molecular target: ATP-binding cassette sub-family B member 6 (Homo sapiens) (UniProt Q9NP58); assay: ABCB6 transporter inhibitors, pilot screen, K562-ABCB6 cells, flow cytometry, validation set (AID 588550;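 active = inhibition above the screen-wide mean plus 3 SD, about 51%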;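 note: 0% = DMSO wells and 100% = benzethonium chloride 70 µM positive control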); settings: K562-ABCB6 porphyrin accumulation, 1 h, at 10 µM, stronger effect = higher value
# ATP-binding cassette sub-family B member 6 (Homo sapiens), sequence (Q9NP58 whole entry, looked up): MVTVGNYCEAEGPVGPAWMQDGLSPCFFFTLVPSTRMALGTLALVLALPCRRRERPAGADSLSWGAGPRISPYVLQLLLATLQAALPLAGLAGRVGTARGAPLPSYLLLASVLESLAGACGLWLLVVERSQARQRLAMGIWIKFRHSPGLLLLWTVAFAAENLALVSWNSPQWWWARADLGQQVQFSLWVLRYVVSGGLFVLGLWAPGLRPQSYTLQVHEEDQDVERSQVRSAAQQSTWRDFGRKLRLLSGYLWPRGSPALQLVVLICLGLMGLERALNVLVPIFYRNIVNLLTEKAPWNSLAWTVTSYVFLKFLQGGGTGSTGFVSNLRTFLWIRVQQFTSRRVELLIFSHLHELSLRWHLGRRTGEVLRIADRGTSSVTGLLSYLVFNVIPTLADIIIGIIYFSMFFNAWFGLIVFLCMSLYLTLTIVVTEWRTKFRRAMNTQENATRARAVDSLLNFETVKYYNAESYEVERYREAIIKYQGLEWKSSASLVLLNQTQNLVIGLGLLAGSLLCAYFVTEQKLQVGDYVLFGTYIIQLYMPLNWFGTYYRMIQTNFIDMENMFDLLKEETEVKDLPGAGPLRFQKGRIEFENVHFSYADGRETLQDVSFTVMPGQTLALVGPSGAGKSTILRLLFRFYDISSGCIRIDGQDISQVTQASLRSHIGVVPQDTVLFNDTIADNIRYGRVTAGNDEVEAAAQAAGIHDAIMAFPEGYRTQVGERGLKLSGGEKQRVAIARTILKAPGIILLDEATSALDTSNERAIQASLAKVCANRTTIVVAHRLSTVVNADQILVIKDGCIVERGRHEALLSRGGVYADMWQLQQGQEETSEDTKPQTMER
# [20] = promoters of myeloid differentiation in arrested cells, primary screen, cell-based, GFP/MAC1 double positive, flow cytometry, validation set (AID 588685;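 active = differentiation response of at least 50%, scaled between solvent and reference control, from cells with both markers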;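 note: compound exposure lasts four days before antibody staining and flow analysis; 0% = DMSO wells and 100% = 5 µM fulvestrant positive control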); settings: ER-HoxA9 marrow cells, stronger effect = higher value, normalized: vehicle 0, fulvestrant 100
# [21] = measured here: daughter cell gate
# [22] = measured here: mother cell gate
# [23] = measured here: daughter cell gate response
# [24] = measured here: mother cell gate response
smiles,measurement,setting,value
CC(=O)c1ccc(CCCCCCCCCC(=O)O)s1,percent of DMSO control GFP,[1],98.6% (inactive)
same,GFP response vs DMSO,[2],97.4% (inactive)
same,percent response of DMSO control,[3],66.4% (inactive)
same,GFP response vs DMSO,[4],174% (active)
same,"GFP response, % of DMSO",[5],86.2% (inactive)
same,GFP response vs DMSO,[6],99% (inactive)
same,GFP response vs DMSO,[6]; [21],96.7%
same,GFP response vs DMSO,[6]; [22],98.5%
same,GFP response relative to DMSO,[7],108% (inactive)
same,GFP response relative to DMSO,[7]; [23],111%
same,GFP response relative to DMSO,[7]; [24],113%
same,GFP response vs DMSO,[8],100% (inactive)
same,"GFP response, % of DMSO",[9],99.1% (inactive)
same,"GFP response, % of DMSO",[9]; [21],93.2%
same,"GFP response, % of DMSO",[9]; [22],101%
same,double positive events,[10],60%
same,vesicle binding response,[10],207% (inactive)
same,inhibition,[11],13.2% (inactive)
same,superoxide response (% of plate),[12],117% (inactive)
same,aptamer binding inhibition,[13],-5% (inactive)
same,response,[14],23.9% (inactive)
same,inhibition,[15],26.2% (inactive)
same,response,[16],-3% (inactive)
same,binding (% of control),[17],99.3% (inactive)
same,efflux inhibition (fraction of control),[18],0.01 (inactive)
same,inhibition,[19],-2% (inactive)
same,differentiation response,[20],66.4% (active)
C#C[C@]1(O)CC[C@H]2[C@@H]3CCC4=CC(=O)CC[C@@H]4[C@H]3CC[C@@]21CC,percent of DMSO control GFP,[1],96.3% (inactive)
same,GFP response vs DMSO,[2],96.6% (inactive)
same,percent response of DMSO control,[3],97.7% (inactive)
same,GFP response vs DMSO,[4],107% (inactive)
same,"GFP response, % of DMSO",[5],103% (inactive)
same,GFP response vs DMSO,[6],101% (inactive)
same,GFP response vs DMSO,[6]; [21],98.7%
same,GFP response vs DMSO,[6]; [22],101%
same,GFP response relative to DMSO,[7],101% (inactive)
same,GFP response relative to DMSO,[7]; [23],102%
same,GFP response relative to DMSO,[7]; [24],103%
same,GFP response vs DMSO,[8],95.7% (inactive)
same,"GFP response, % of DMSO",[9],102% (inactive)
same,"GFP response, % of DMSO",[9]; [21],99.7%
same,"GFP response, % of DMSO",[9]; [22],102%
same,double positive events,[10],62.5%
same,vesicle binding response,[10],142% (inactive)
same,inhibition,[11],15.1% (inactive)
same,superoxide response (% of plate),[12],92.6% (inactive)
same,aptamer binding inhibition,[13],8% (inactive)
same,response,[14],-17.9% (inactive)
same,inhibition,[15],-1.43% (inactive)
same,response,[16],1.52% (inactive)
same,binding (% of control),[17],98% (inactive)
same,efflux inhibition (fraction of control),[18],-0.04 (inactive)
same,inhibition,[19],7% (inactive)
same,differentiation response,[20],2.89% (inactive)
CC(=O)[C@@]1(O)CC[C@H]2[C@@H]3CCC4=CC(=O)CC[C@]4(C)[C@H]3[C@@H](O)C[C@@]21C,percent of DMSO control GFP,[1],104% (inactive)
same,GFP response vs DMSO,[2],95.9% (inactive)
same,percent response of DMSO control,[3],94.9% (inactive)
same,GFP response vs DMSO,[4],90.3% (inactive)
same,"GFP response, % of DMSO",[5],96.4% (inactive)
same,GFP response vs DMSO,[6],99.3% (inactive)
same,GFP response vs DMSO,[6]; [21],99.3%
same,GFP response vs DMSO,[6]; [22],99.7%
same,GFP response relative to DMSO,[7],97.7% (inactive)
same,GFP response relative to DMSO,[7]; [23],97.9%
same,GFP response relative to DMSO,[7]; [24],96.5%
same,GFP response vs DMSO,[8],102% (inactive)
same,"GFP response, % of DMSO",[9],96.4% (inactive)
same,"GFP response, % of DMSO",[9]; [21],98.3%
same,"GFP response, % of DMSO",[9]; [22],94.5%
same,double positive events,[10],56.2%
same,vesicle binding response,[10],182% (inactive)
same,inhibition,[11],12.8% (inactive)
same,superoxide response (% of plate),[12],89.3% (inactive)
same,aptamer binding inhibition,[13],1% (inactive)
same,inhibition,[15],-12.8% (inactive)
same,response,[16],4.15% (inactive)
same,binding (% of control),[17],100% (inactive)
same,efflux inhibition (fraction of control),[18],-0.2 (inactive)
same,inhibition,[19],10% (inactive)
same,differentiation response,[20],-3.43% (inactive)
